PMP22 txn = modulates PMP22 transcription in S16 Schwann cells. S16 Pmp22-F2sN Schwann cells, FLuc/NLuc coincidence luminescence, 24 h. Potency, µM (top dose mostly 57.5 µM), for the others: at the top dose activity change, negative = inhibition, hits mostly inhibitors. 43,000 tested, 2% active; active = clear falling dose curves in both reporters; inconclusive = both reporters move, but less clearly or upward; inactive = either reporter flat; the % is the NLuc reporter signal; note: potency is the fitted concentration of half-maximal effect; % is set by controls: 0 for no effect and ±100 for the full control effect
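qHTS, 1536-well. Cells seeded, compounds added by pin tool, 24 h 37C. Nano-Glo reagent 1 (lysis/FLuc), 10 min RT, read; Stop&Glo, 10 min RT, read NLuc.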
p53null 32C tox = p53 null cell cytotoxicity, permissive temperature. H1299-neo p53 null cells, ATP luminescence, 24 h, 32C. Potency, µM (series often up to 46.1 µM), for inactives: at the highest dose activity change, negative = cytotoxicity, most hits filed as cytotoxic. 55,000 tested, 0.62% active;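 note: potency is the fitted concentration of half-maximal effect; 0% = DMSO only and -100% = full killing by 100 µM tamoxifen; nearly all actives have a fitted effect of over 55% in size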
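AC50 values derive from Hill modelling of qHTS concentration-response data (up to 46 uM) in H1299-neo cells. Cells were treated 24 h at 32C following overnight attachment at 37C; viability was read as cellular ATP.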
S16 viability = S16 Schwann cell cytotoxicity | S16 Pmp22-F2sN Schwann cells viability, CellTiter-Glo, 24 h | Potency, µM (series often up to 57.5 µM), for inactives: top-dose activity change, negative = cytotoxicity, hits mostly cytotoxic | 43,000 tested, 0.48% active | AID 1508642; note: potency is the fitted concentration of half-maximal effect; % is set by controls: 0 for no effect and ±100 for the full control effect; nearly all actives have a fitted effect of over 65% in size
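Used to flag compounds lowering reporter output through toxicity, this quantitative HTS measures ATP-based CellTiter-Glo luminescence in S16 Pmp22-F2sN Schwann cells after 24 h compound exposure at 37C.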
mTORC1 inh = reduces mTORC1 signaling in Tsc2 and p53 null MEF cells; Potency, µM (titrated, usually from 38.3 µM), without a hit: at the top dose activity change, negative = inhibition, usual class: inhibitors; Tsc2-/- p53-/- MEF, phospho-rpS6 immunofluorescence/PI, 24 h; 44,000 tested, 0.78% active;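 note: potency is the fitted concentration of half-maximal effect; plate controls were DMSO for no effect and rapamycin for full effect; nearly all actives have a fitted effect of over 50% in size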
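Plate MEFs (Tsc2-/-, p53-/-, empty vector) in DMEM/10% FBS; after 24 h add compound, incubate 24 h at 37 degree Celsius; fix in PFA/TX-100, block, stain phospho-rpS6 and 10 uM PI; scan at 488 nm; report % positive cells.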
p53null 39C tox = kills p53 null cells at the nonpermissive temperature; H1299 p53-null (neo) cells, 39C, ATPlite viability, 24 h; Potency, µM (highest dose often 46.1 µM), without a hit: at the top dose activity, negative = cell killing, most hits filed as cytotoxic; 55,000 tested, 0.97% active; AID 904;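 note: potency is the fitted concentration of half-maximal effect; 0% = DMSO only and -100% = full killing by 100 µM tamoxifen; nearly all actives have a fitted effect of over 50% in size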
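Concentration-response (up to 46 uM) was run for 24 h at the nonpermissive 39C on H1299-p53A138V or H1299-neo cells. ATP content was measured with ATPlite luminescence. AC50 values were Hill-modeled after normalizing between DMSO and 100 uM tamoxifen killing.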
NLuc saturating = counter-screen for PMP22 expression modulators: NanoLuc inhibition, saturating substrate; shares compounds with PMP22 txn; Secreted NLuc enzyme (filtered S16 cell medium), Nano-Glo luminescence; Potency, µM (series often up to 57.5 µM), for inactives: at the top dose activity change, negative = inhibition, hits mostly inhibitors; 690 tested, 4% active; note: potency is the fitted concentration of half-maximal effect; % is set by controls: 0 for no effect and ±100 for the full control effect
NLuc Km ctr = counter-screen for PMP22 expression modulators: NanoLuc inhibition at Km | shares compounds with PMP22 txn | 690 tested, 5% active | Potency, µM (top dose mostly 57.5 µM), for the others: top-dose activity change, negative = inhibition, usual class: inhibitors | secreted NLuc enzyme, coelenterazine luminescence, Km conditions; note: potency is the fitted concentration of half-maximal effect; % is set by controls: 0 for no effect and ±100 for the full control effect
FLuc ctr PMP22 = firefly luciferase enzyme inhibition artifact for PMP22 screen | shares compounds with PMP22 txn | AID 1508640 | purified P. pyralis FLuc, luminescence, 10 min | Potency, µM (titrated, usually from 57.5 µM), for the others: top-dose activity, negative = inhibition, hits mostly inhibitors | 690 tested, under 10 active; note: % of control where 0% means no effect
Target sequence (P08659 whole entry, looked up): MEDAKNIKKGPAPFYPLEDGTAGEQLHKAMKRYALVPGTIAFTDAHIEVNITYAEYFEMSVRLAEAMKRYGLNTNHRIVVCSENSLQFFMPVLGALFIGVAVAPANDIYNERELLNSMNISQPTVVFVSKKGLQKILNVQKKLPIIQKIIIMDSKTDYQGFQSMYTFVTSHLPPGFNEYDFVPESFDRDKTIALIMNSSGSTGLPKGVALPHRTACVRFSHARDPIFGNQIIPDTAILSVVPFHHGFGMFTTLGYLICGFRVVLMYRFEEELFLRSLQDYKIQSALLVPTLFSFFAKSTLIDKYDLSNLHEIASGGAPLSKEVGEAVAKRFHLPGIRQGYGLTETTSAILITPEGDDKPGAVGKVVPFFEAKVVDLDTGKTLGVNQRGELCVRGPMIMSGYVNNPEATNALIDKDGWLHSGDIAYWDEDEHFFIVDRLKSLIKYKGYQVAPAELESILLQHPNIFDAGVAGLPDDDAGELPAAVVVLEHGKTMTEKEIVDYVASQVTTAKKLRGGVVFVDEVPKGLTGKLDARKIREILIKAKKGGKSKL
S16 viab conf = S16 Schwann cell cytotoxicity, confirmatory; shares compounds with PMP22 txn; S16 Schwann cells viability, CellTiter-Glo ATP luminescence, 24 h; Potency, µM (doses to about 57.5 µM), inactives show at the highest dose activity change, negative = viability loss, hits mostly cytotoxic; 690 tested, 7% active; AID 1508641; note: potency is the fitted concentration of half-maximal effect; % is set by controls: 0 for no effect and ±100 for the full control effect
PMP22 txn conf = PMP22 transcription modulation, confirmatory; AID 1508646; S16 Schwann cells Pmp22-F2sN, dual luciferase, 24 h; 690 tested, 22% active; Potency, µM (top dose mostly 57.5 µM), for the others: top-dose activity change, negative = inhibition, most hits filed as inhibitors; shares compounds with PMP22 txn; active = clear falling dose curves in both reporters; inconclusive = both reporters move, but less clearly or upward; inactive = either reporter flat; the % is the FLuc reporter signal; note: potency is the fitted concentration of half-maximal effect
PMP22 HiBiT cnf = confirmation of modulators of rat PMP22 protein expression | shares compounds with PMP22 txn | S16 Schwann cells Pmp22-HiBiT, luminescence, 48 h | Potency, µM (series often up to 27.9 µM), for inactives: at the highest dose activity change, negative = inhibition, usual class: inhibitors | 95 tested, under 10 active
Target sequence (P25094 whole entry, looked up): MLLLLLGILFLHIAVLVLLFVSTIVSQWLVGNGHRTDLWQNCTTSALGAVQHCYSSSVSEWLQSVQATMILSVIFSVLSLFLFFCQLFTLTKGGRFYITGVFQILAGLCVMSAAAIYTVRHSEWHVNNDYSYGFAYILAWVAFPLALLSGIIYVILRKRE
The depositor's hits bear a star; ? = inconclusive; . = not tested or not shown. Rows were chosen to be rich in hits. Some 3.2% of all compounds tested hit in one or more screens of this group. Unless noted, calls come from the whole dose curve; as a rule, active = well fitted curve in the direction sought with a large enough effect; inconclusive = small, poorly fitted or top-dose-only effect, or another doubt; inactive = no such curve, though single readings can be large; an effect the other way counts as inactive or inconclusive.

SMILES | PMP22 txn | p53null 32C tox | S16 viability | mTORC1 inh | p53null 39C tox | NLuc saturating | NLuc Km ctr | FLuc ctr PMP22 | S16 viab conf | PMP22 txn conf | others
Cc1[nH]c2ccccc2c1C1(O)C(=O)N(Cc2ccccc2)c2ccc(Cl)cc21 (stereo not given) | 16µM* | 28% | 10% | ? | ? | -14% | ? | 4% | ? | ?
COc1ccc(NC(=O)CSc2nc(-c3ccco3)cc(C(F)(F)F)n2)cc1 | ? | 14% | 1% | -20% | -24% | -2% | 7% | 4% | 10% | 23%
COC(=O)c1c(-c2ccc(Cl)cc2)noc1N1CCN(c2ccccc2OC)CC1 | 8.9µM* | 13% | ? | 9% | ? | -5% | -3% | -7% | 30% | 19µM* | PMP22 HiBiT cnf=28%
CCc1ccc(S(=O)(=O)c2cn(CC)c3cc(N4CCCCC4)c(F)cc3c2=O)cc1 | ? | -5% | 4% | -9% | -14% | . | . | . | . | .
CC(=O)c1cccc(NC(=O)c2noc3c2CC(C)CC3)c1 (stereo not given) | -20% | -24% | 3% | 0% | 21% | . | . | . | . | .
Cc1ccccc1CNC(=O)C1CCCN(c2nnc(-n3c(C)ccc3C)s2)C1 (stereo not given) | 16µM* | 7% | ? | -10% | 0% | -10% | ? | 0% | 7% | -37%
CCCCNc1nc2c(c(=O)n(C)c(=O)n2C)n1CC(O)COc1ccccc1C (stereo not given) | ? | -6% | ? | -16% | 10% | . | . | . | . | .
CCCCNc1oc(-c2ccc(COc3ccc(OC)cc3)o2)nc1C#N | -26% | -3% | -2% | -8% | 7% | . | . | . | . | .
CCOC(=O)C1CCCN(c2c(C(=O)c3ccc(OCC)cc3)cnc3ccccc23)C1 (stereo not given) | -30% | -8% | -2% | 0% | ? | . | . | . | . | .
CCN1CCN(c2cc(C)c3cc(NC(=O)c4cc(OC)c(OC)c(OC)c4)ccc3n2)CC1 | -2% | -8% | -19% | ? | 15% | . | . | . | . | .
CC(=O)c1cccc2c(O)c(C3=Nc4ccccc4C3=O)[nH]c12 | . | -8% | . | . | 7% | . | . | . | . | .
CC(C)c1ccc(NC(=O)N2CCN(c3ccc(Cl)c(Cl)c3)CC2)cc1 | 11µM* | 42% | -16% | -18% | ? | ? | ? | -18% | -14% | ?
Cc1cccc(N2CCN(C(=O)c3cccc(-n4c(C)nc5cccnc54)c3)CC2)c1C | 13µM* | 7% | 0% | -16% | -6% | ? | ? | 5% | 10% | -4%
COC(=O)c1ccc(NC(=O)CN2CCN(c3ccc(Cl)cc3)CC2)cc1 | 9% | -3% | 3% | 0% | -8% | . | . | . | . | .
Clc1ccc(-c2noc3ncnc(NC4CCCCC4)c23)cc1 | ? | -4% | 0% | 0% | 1% | -8% | -1% | -3% | -10% | ?
O=C(NCCC1=CCCCC1)c1ccc2c(c1)ncn2-c1ccc(F)c(F)c1 | -4% | -10% | 0% | -2% | 13% | . | . | . | . | .
CCN1CCN(CCCNC(=O)c2ccc3c(c2)sc2nc(-c4ccc(C)cc4)cn23)CC1 | 9.5µM* | -3% | ? | 9% | -19% | 15µM* | ? | 6.9µM* | 19µM* | 17µM*
CCc1ccc(-c2cc(C)no2)cc1S(=O)(=O)NCc1ccc(OC)cc1 | 6µM* | -19% | 2% | ? | ? | ? | ? | -18% | -11% | ?
COC(=O)NCC(c1cccnc1)N1CCN(c2ccccc2)CC1 (stereo not given) | . | -2% | . | . | -1% | . | . | . | . | .
COc1cc(C(=O)CC2(O)C(=O)N(Cc3ccccc3Cl)c3ccccc32)cc(OC)c1OC (stereo not given) | 11µM* | -3% | -6% | 4.1µM* | ? | -11% | -2% | 8% | -3% | ?
COc1ccccc1Nc1nn2c(=O)c3ccc(C(=O)Nc4ccc(F)cc4)cc3nc2s1 | 3µM* | -1% | 21% | -19% | 12% | -3% | 4% | -17% | 14µM* | 5.8µM* | PMP22 HiBiT cnf=?
CC(=O)c1ccc(NC(=O)CSC2=Nc3ccccc3N=C(c3ccc(F)cc3)C2)cc1 | 15µM* | -5% | ? | 4% | 41% | ? | ? | 0% | -6% | ?
CCCCCN1C(C(=O)c2ccccc2)=C(NC(C)=O)c2ccccc2S1(=O)=O | 10% | 20% | ? | -14% | 38% | . | . | . | . | .
Cc1ccc(C(=O)c2oc3ccccc3c2NC(=O)c2nc(S(C)(=O)=O)ncc2Cl)cc1F | 7.6µM* | -3% | ? | 1% | 4% | -9% | -16% | -2% | 22µM* | 13µM*
Cc1cc(C)cc(-n2c(SCC(=O)Nc3nnc(C)s3)nc3c([nH]c4ccccc43)c2=O)c1 | 16µM* | -9% | 14% | 0% | 4% | ? | ? | 4% | -5% | ?
Cc1ccc(CN2C(=O)C(O)(c3c(C)[nH]c4ccccc34)c3ccccc32)cc1 (stereo not given) | 8.2µM* | 30% | 5% | ? | 2% | ? | ? | 3% | 8% | 17µM* | PMP22 HiBiT cnf=-9%
O=C(CN1CCN(Cc2ccccc2Cl)CC1)N=Nc1c(O)[nH]c2ccccc12 | . | 2% | . | . | 6% | . | . | . | . | .
O=C(CSc1nc2c([nH]c3ccccc32)c(=O)n1-c1cccc(Cl)c1)c1ccccc1 | 14µM* | 3% | 5% | -4% | -4% | -2% | 1% | -3% | -15% | 12µM* | PMP22 HiBiT cnf=?

Screening data deposited in PubChem BioAssay by National Center for Advancing Translational Sciences (NCATS).
